Data published in PubChem BioAssay (NCI).
Several values for one entry are separate records, joined by “and”; a condition that tells them apart may be missing. Equal entries are not always repeated. This is part of a sample that, as a whole, favours compounds with a hit. Of some 79,000 tested, about 15% had one in any assay. Rule as the data show it: active = growth inhibition above about 70%; inactive = the rest. Where a SMILES comes first, the peptide text is derived from it. The star is where a group is joined. Boc = CC(C)(C)OC(=O)*; Bn = c1ccc(C*)cc1

How the values were obtained:
[1] = NCI Yeast Anticancer Drug Screen. Data for the rad50 strain (AID 155);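 also: 0% = growth of vehicle-only cultures of the same strain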; details: S. cerevisiae rad50 strain growth inhibition; at 50.0 µM; active compounds read high
Outline: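 Vehicle-treated cultures provide the reference for the growth inhibition reported for compound-exposed, repair-deficient yeast.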

[2] = NCI Yeast Anticancer Drug Screen. Data for the mec2-1 strain (AID 157); details: S. cerevisiae mec2-1 strain, at 50.0 µM, active compounds read high
Outline: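 Strain: mec2-1 (DNA repair/cell cycle alteration). Compound exposure, then growth measured; inhibition expressed relative to vehicle.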

[3] = NCI Yeast Anticancer Drug Screen. Data for the sgs1 mgt1 strain (AID 161);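 also: 0% = growth of cultures given vehicle only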; details: S. cerevisiae sgs1 mgt1 strain, at 50.0 µM, active compounds read high
Outline: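 Test agents were incubated with a DNA-repair-mutant yeast strain. Growth was then read and compared against vehicle-treated controls.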

[4] = NCI Yeast Anticancer Drug Screen. Data for the cln2 rad14 strain (AID 165);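 also: 0% = growth equal to vehicle treated cultures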; details: S. cerevisiae cln2 rad14 strain, at 50.0 µM, active compounds read high
Outline: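 Compounds are applied to the cln2 rad14 yeast strain, and growth is then compared with that of vehicle-treated cultures to give inhibition.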

[5] = NCI Yeast Anticancer Drug Screen. Data for the bub3 strain (AID 167); details: S. cerevisiae bub3 mutant strain, at 50.0 µM, active compounds read high
Outline: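 Mutant yeast screening strain plus compound; vehicle-treated cultures serve as the 0% inhibition reference.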

[6] = NCI Yeast Anticancer Drug Screen. Data for the mlh1 rad18 strain (AID 175); details: S. cerevisiae mlh1 rad18 strain growth inhibition; at 50.0 µM; active compounds read high
Outline: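 Read-out is yeast growth inhibition, calculated against vehicle-only controls. The compound was applied to a strain engineered with DNA damage repair alterations.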

Measured: growth inhibition

O=C(CCCC(=O)NO)NO
inactive: [1] 5.4% and 2.75% | [2] -2.25% and 0.6% | [3] -1.3% and -6.9% | [4] -8.15% and -26.6% | [5] -5.05% and -22.9% | [6] 2.65% and -37.4%

Oc1ccc2ccccc2c1CNCc1c(O)ccc2ccccc12
inactive: [1] -1.45% and 2.85% | [2] -7.9% and -34.8% | [3] 6% and 1.7% | [4] -23.4% and -2.4% | [5] 26.5% and -20.8% | [6] -8.15% and -9.85%

N=C(N)/C=C\C(=O)O
inactive: [1] 1.65% and 2.05% | [2] -9.35% and -13.2% | [3] 4.4% and -11.1% | [4] 17.4% and 14.3% | [5] -21.4% and -33.8% | [6] -4.9% and -14.8%

O=C(O)CCSCc1ccccc1
inactive: [1] -25.6% and 8.85% | [2] 0.7% and -6.9% | [3] -23.1% and 1.55% | [4] -31% and -3.5% | [5] -31.4% and -0.2% | [6] -30.3% and -16.1%

NC1CCC(N)CC1 (stereo not drawn)
inactive: [1] 7.75% and 9.05% | [2] 10% and -5.85% | [3] 0.2% and 0.75% | [4] -11.8% and -16.1% | [5] 8.65% and 10.4% | [6] -6.35% and 1.4%

Nc1ccc(O)c2c1C(=O)c1c(O)ccc(N)c1C2=O
inactive: [1] 59.8% and 13.4% | [2] 11.4% and -13.4% | [3] 16.4% and -0.55% | [4] -16.1% and -0.65% | [5] 43.2% and 8.25% | [6] 42.1% and 11.8%

CCC(C)NC(=O)C1C2CC3OC(=O)C1C3C2 (stereo not drawn)
inactive: [1] 9.85% and -12.7% | [2] -4.55% and 5.6% | [3] -2.75% and -18.9% | [4] -42.8% and -40.3% | [5] -9.5% and -6.5% | [6] 3.1% and -5.65%

CCCCNC(=S)S
inactive: [1] -1.1% and -33.5% | [2] -19.8% and -30.9% | [3] 0.65% and -20.4% | [4] -7.65% and -14.2% | [5] 11% and -23.7% | [6] -6.9% and -22.5%

O=C1/C(=C/c2ccc(F)cc2)CCC/C1=C\c1ccc(F)cc1
inactive: [1] 26.6% and -14.2% | [2] -25.7% and -10.3% | [3] 34.2% and 1.45% | [4] 27.7% and -21.4% | [5] 15.4% and -5.45% | [6] 18.9% and -6.1%

Cc1cccc(OC(=O)Cc2ccccc2)c1
inactive: [1] -17.1% and -34.1% | [2] -14.6% and -8.2% | [3] -6.1% and -8.35% | [4] -9.45% and -38% | [5] 13.6% and -12.9% | [6] -16.2% and -8%

OCC(O)C(O)C(O)c1cnn(-c2ccccc2)n1 (stereo not drawn)
inactive: [1] 8.95% and 4.85% | [2] -5.4% and 1.9% | [3] -4.6% and -4.7% | [4] 1.75% and -3.7% | [5] -2.85% and -8.2% | [6] 14.6% and -0.05%

CCCCCCCCCCSCC(CO)NC(=O)/C=C/c1c(C)[nH]c(=O)[nH]c1=O (stereo not drawn)
inactive: [1] 1.95% and 30.7% | [2] -13.7% and 15.2% | [3] 2.45% and 2% | [4] -27.2% and 14.8% | [5] -14.4% and -14% | [6] 9.55% and -47.1%

CNC(=O)C(CC(C)C)NC(=O)C(C)NC(=O)C(Cc1ccc(OCc2ccccc2)cc1)NC(=O)C(COCc1ccccc1)NC(=O)OC(C)(C)C (stereo not drawn) (Boc-S(Bn)Y(Bn)AL-NHMe; configuration not given here)
inactive: [1] -7.2% and -29.6% | [2] -17.5% and -21.1% | [3] -20.1% and -17% | [4] 17.1% and 6.9% | [5] 25% and -1.35% | [6] 1.1% and -0.25%
